From PubChem BioAssay AID686970 (National Center for Advancing Translational Sciences (NCATS), 2013)
Hit rate of the full screen: of about 360,000 compounds, about 6,000 (1.7%) were called active. Inconclusive results (about 8%) are left out. Shown is part of a subset that was picked to be rich in actives. Unmarked numbers belong to inactive results. Calls come from the whole dose curve; as a rule, active = well fitted cell-killing curve with a large enough effect; inconclusive = small, poorly fitted or top-dose-only effect, or effect the other way; inactive = flat fitted curve, though single readings scatter.

Assay: qHTS for induction of synthetic lethality in tumor cells producing 2HG: qHTS for the HT-1080-NT fibrosarcoma cell line; note: nearly all actives have a fitted effect of over 55% in size
Conditions: HT-1080-NT fibrosarcoma viability, CellTiter-Glo ATP luminescence, 48 h; series mostly up to 46.1 µM; activity, negative = less viability: at the top concentration
Description: Unbiased genomic sequencing for 22 glioma genomes found recurrent mutation of IDH1 on chromosome 2q33, a gene encoding the cytosolic isoform of IDH1 associated with the tricarboxylic acid cycle (TCA) that catalyzes the oxidative decarboxylation of isocitrate, yielding alpha-ketoglutarate and CO2 via NADP+ to NADPH conversion. Subsequent studies confirmed the recurrent IDH mutations in up to 70% of secondary gliomas and in 10% of AML cases. In addition, the somatic mutation of cancer-associated IDH1 is a point mutation resulting in various amino-acid substituents at Arginine132 (IDH1 R132), a key residue found in the enzyme's active site that when mutated, results in the loss-of-function in metabolizing isocitrate but confers a gain-of-function to produce the oncometabolite 2-hydroxyglutarate (2HG). This in effect defines IDH1 as an oncogene and provides an extraordinary opportunity to discover chemical probes against mutant IDH1 that may translate into much needed new therapies for glioma and AML patients.
This assay aims to perform a synthetic lethal screen for chemical probes specific for 2HG-producing tumor cells using matched paired cell lines (1) HT-1080-NT fibrosarcoma cell line that overproduces 2HG and (2) HT-1080-IDH1KD cell line which has IDH1 expression knocked-down. Desirable compounds are toxic to the NT fibrosarcoma cells but not to the IDH1KD cell line. The data in this AID corresponds to the results of the qHTS against the HT-1080-NT fibrosarcoma cell line.
[1] Dang L, Jin S, Su SM. IDH mutations in glioma and acute myeloid leukemia. Trends of Mol Med. 2010; 16(9): 387-97.
[2] Dang L et al. Cancer-associated IDH1 mutations produce 2-hydroxyglutarate. Nature. 2010; 465(7300):966.
NIH Molecular Libraries Probe Production Centers Network [MLPCN]
NIH Chemical Genomics Center [NCGC]
Assay Submitter (PI): Lenny Dang Ph.D., Agios Pharmaceuticals
Suspensions of trypsinized HT-1080-NT cells were dispensed into white, tissue culture-treated, solid 1536-well plates at 5uL/well (750 cells/well final concentration) in RPMI medium supplemented with 5% FBS. Plates were incubated at 37 degrees C for 2 hours, after which 23 nL of compounds or DMSO were delivered to each well using a pin tool. Plates were then incubated at 37 degrees C for an additional 48 hours. CellTiter-Glo viability reagent (Promega) was dispensed into wells (2.5uL/well) and incubated at room temperature for 10 minutes. The plates were measured on a PerkinElmer ViewLux plate reader for luminescent signal (clear filter, 1 sec exp). DMSO-treated control wells and media-only (no cells) control wells were used to normalize %Activity of identified toxic compounds; DMSO-treated wells corresponded to 0%Activity (100% viability), while media-only controls were used to normalize 100%Activity (0% viability).
Concentration-response curves were fitted to the signals arising from the resulting luminescence. The concentration-effect curves were then classified based on curve quality (r2), response magnitude and degree of measured activity, and compounds were subsequently categorized based on their curve class.
Potency is the fitted concentration of half-maximal effect.

**Q.** For CCOc1ccccc1NC(=O)Cn1ncc2ccc([N+](=O)[O-])cc21, which “activity, negative = less viability” value is on record?
**A.** The value was -2.56%.

**Q.** Which “activity, negative = less viability” value does the source give for COC(=O)c1cc(NC(=O)Cc2ccccc2[N+](=O)[O-])ccc1Cl here?
**A.** Its value is 6.16%.

**Q.** With CN(C)CCNC(=O)/C(=C/c1cccc([N+](=O)[O-])c1)NC(=O)c1ccccc1 as the compound, how does the “activity, negative = less viability” value read?
**A.** The value was 4.98%.

**Q.** For COc1ccccc1Cc1c(-c2ccc(Cl)cc2)nc2c3ccccc3ccn12, which “activity, negative = less viability” value is on record?
**A.** Its value is 4.95%.

**Q.** With CCc1ccc(C2C(C#N)=C(N)Oc3n[nH]c(CC(=O)OC)c32)cc1 (configuration not stated) as the compound, how does the “activity, negative = less viability” value read?
**A.** Its value is 10.5%.

**Q.** Which “activity, negative = less viability” value does the source give for CCOCCCn1c(NN)nc2ccccc2c1=O here?
**A.** Its value is 1.83%.

**Q.** With COc1cc([N+](=O)[O-])ccc1NC(=O)COC(=O)CCOc1ccc(C)cc1 as the compound, how does the Potency read?
**A.** Its Potency is 20.6 µM (active).

**Q.** Which Potency does the source give for COc1ccc(CNc2nc(NCc3ccc(OC)cc3)c3ncn(C4CCCC4)c3n2)cc1 here?
**A.** The Potency was 7.31 µM (active).

**Q.** Which “activity, negative = less viability” value does the source give for COc1cccc(-c2cccc(NC(=O)C3CCN(C4CCC4)CC3)c2)c1 here?
**A.** The value was 13.2%.

**Q.** With CCCCn1nnnc1C(c1cccc(OC)c1OC)N1CCN(C/C=C/c2ccccc2)CC1 (configuration not stated) as the compound, how does the “activity, negative = less viability” value read?
**A.** The value was -22.9%.

**Q.** Which “activity, negative = less viability” value does the source give for COc1ccc(OC)c(CN2C(=O)CCC2(C)c2nnnn2Cc2ccccc2)c1 (configuration not stated) here?
**A.** The value was 6.01%.

**Q.** For O=C(NCc1ccc(F)cc1)c1cc(C2CCCCN2C(=O)C2CCCCC2)on1 (configuration not stated), which “activity, negative = less viability” value is on record?
**A.** Its value is 1.47%.

**Q.** With Cc1ccc(NC(=O)N2CCC(C(=O)NCc3ccc(F)cc3)CC2)cc1 as the compound, how does the “activity, negative = less viability” value read?
**A.** The value was 8.01%.

**Q.** With Cc1cc(Br)cn2c(Cc3ccccc3C(F)(F)F)c(C3CCCCC3)nc12 as the compound, how does the “activity, negative = less viability” value read?
**A.** Its value is 22.8%.

**Q.** Which Potency does the source give for O=C(Nc1ccc(OC(F)(F)F)cc1)c1ccc2c(c1)no[n+]2[O-] here?
**A.** Its Potency is 18.4 µM (active).

**Q.** With COC(=O)c1ccc2nc(-c3ccc(F)cc3)c(Cc3ccc(C)cc3)n2c1 as the compound, how does the “activity, negative = less viability” value read?
**A.** The value was 1.66%.

**Q.** Which “activity, negative = less viability” value does the source give for CCOC(=O)N1CCN(C(=O)C[C@@H]2C[C@@]3(C(=O)OC)CCCCC=C3N(CCC3=CCCCC3)C2=O)CC1 here?
**A.** Its value is -17.7%.

**Q.** With Cc1[nH]n(C)c(=O)c1C(=O)c1c(-c2c(Cl)cccc2Cl)noc1C as the compound, how does the Potency read?
**A.** The Potency was 20.6 µM (active).

**Q.** Which “activity, negative = less viability” value does the source give for CCn1cc(CN2CCC(n3nccc3NC(=O)CCCc3ccccc3)CC2)c(C)n1 here?
**A.** Its value is -1.72%.

**Q.** With Cn1c(NCc2cccnc2)nc2cc(-c3ccc(F)cc3)sc2c1=O as the compound, how does the “activity, negative = less viability” value read?
**A.** The value was 3.48%.

**Q.** For O=C(Nc1ccccc1F)c1ccc(S(=O)(=O)N2CCCCCC2)cc1, which activity, negative = less viability is on record?
**A.** Its activity, negative = less viability is -4.83% [at 9.24 µM].

**Q.** For CN(NS(=O)(=O)c1cccs1)c1ncc(C(F)(F)F)cc1Cl, which “activity, negative = less viability” value is on record?
**A.** Its value is 6.3%.

**Q.** Which “activity, negative = less viability” value does the source give for CCOCc1nnc(NC(=O)CSc2ccc(C)cc2)s1 here?
**A.** Its value is 14.3%.

**Q.** With COc1ccc(C(N)c2csc(NC(=O)Nc3cccc(C(F)(F)F)c3)n2)cc1 (configuration not stated) as the compound, how does the Potency read?
**A.** Its Potency is 20.6 µM (active).

**Q.** For Cc1nc2ccccc2nc1CC(O)(c1ccccc1)c1ccccc1, which “activity, negative = less viability” value is on record?
**A.** The value was 9.35%.

**Q.** Which “activity, negative = less viability” value does the source give for CC(C)CCC(=O)Nc1cc(S(=O)(=O)N2CCOCC2)ccc1N1CCCC1 here?
**A.** Its value is 4.49%.

**Q.** With COc1ccc2oc(=O)cc(-c3cc4ccccc4o3)c2c1 as the compound, how does the “activity, negative = less viability” value read?
**A.** Its value is -5.9%.

**Q.** For CCN(CC)C(=O)C1=C(C)N(Cc2ccc(F)cc2)C(=O)C(CC(=O)NC2CCCC2)C1 (configuration not stated), which “activity, negative = less viability” value is on record?
**A.** The value was -1.24%.

**Q.** For Cc1ccc(S(=O)(=O)N2CCOCC2)cc1NC(=O)c1ccncc1, which “activity, negative = less viability” value is on record?
**A.** The value was 0.491%.

**Q.** Which “activity, negative = less viability” value does the source give for COCCCN1C(=O)C(CC(=O)NCc2cccs2)CC(C(=O)N2CCOCC2)=C1C (configuration not stated) here?
**A.** The value was 13.1%.

**Q.** For CC1(c2cccc(Br)c2)NC(=O)N(CC(=O)NCCC2=CCCCC2)C1=O (configuration not stated), which “activity, negative = less viability” value is on record?
**A.** Its value is -1.7%.

**Q.** With Brc1ccc2nc(-c3ccccc3)c(Cc3ccccc3)n2c1 as the compound, how does the “activity, negative = less viability” value read?
**A.** Its value is 17.3%.

**Q.** Which “activity, negative = less viability” value does the source give for Cc1ccc(-n2c(SCC(=O)N/N=C/C=C/c3ccccc3[N+](=O)[O-])nc3ccccc3c2=O)cc1 here?
**A.** The value was 4.46%.

**Q.** With O=C(Nc1cccc(-c2cscn2)c1)C1CCN(Cc2ccsc2)CC1 as the compound, how does the “activity, negative = less viability” value read?
**A.** Its value is -10.8%.

**Q.** With Cc1onc(-c2ccccc2)c1-c1nnc(COC(=O)c2ccc(N(C)C)cc2)o1 as the compound, how does the “activity, negative = less viability” value read?
**A.** Its value is -9.65%.

**Q.** Which Potency does the source give for Cc1[nH]c(=O)c(C(=O)/C=C/c2ccccc2)c2c1CCCC2 here?
**A.** The Potency was 7.08 µM (active).

**Q.** With Nc1nc2c(Br)ccc(Br)c2cc1C(=O)NCCc1ccccc1 as the compound, how does the “activity, negative = less viability” value read?
**A.** The value was 0.0286%.

**Q.** For COc1cc(C#Cc2ccc3cc(CCCO)oc(=O)c3c2)cc(OC)c1, which Potency is on record?
**A.** The Potency was 4.61 µM (active).

**Q.** With CC(NC(=O)c1ccc(N2CCNCC2)c([N+](=O)[O-])c1)C12CC3CC(CC(C3)C1)C2 (configuration not stated) as the compound, how does the Potency read?
**A.** The Potency was 16.4 µM (active).

**Q.** With COc1cc(C2C(C#N)=C(N)Oc3n[nH]c(-c4ccccn4)c32)cc(OC)c1OC (configuration not stated) as the compound, how does the “activity, negative = less viability” value read?
**A.** The value was -0.64%.

**Q.** Which “activity, negative = less viability” value does the source give for CCCCCCCN=C(C)c1ccccc1O here?
**A.** The value was 19.4%.

**Q.** For COc1ccc(S(=O)(=O)/N=C2\C=C(NS(=O)(=O)c3ccccc3)C(=O)c3ccccc32)cc1, which Potency is on record?
**A.** Its Potency is 18.4 µM (active).

**Q.** Which “activity, negative = less viability” value does the source give for O=c1c2ccccc2ncn1/N=C/c1ccccc1 here?
**A.** The value was 3.2%.

**Q.** For NS(=O)(=O)c1ccc(NC(=O)CSc2nnc3c(n2)[nH]c2ccccc23)cc1, which “activity, negative = less viability” value is on record?
**A.** Its value is -10.4%.

**Q.** With CC1(C(=O)NS(=O)(=O)c2cccc(OC(F)F)c2)CCN1C(=O)COc1ccc(Cl)cc1 (configuration not stated) as the compound, how does the “activity, negative = less viability” value read?
**A.** Its value is 20.8%.

**Q.** For Cc1cccc(C)c1Cn1c(C)c(C(=O)NCc2cccc(Cl)c2)sc1=O, which “activity, negative = less viability” value is on record?
**A.** The value was -9.39%.

**Q.** For Cc1ccc(S(=O)(=O)N2C[C@]3(O)C[C@@H]4C(=O)N(c5ccccc5)C(=O)[C@@H]4C[C@]3(OC(=O)NC3CC3)C2)cc1, which “activity, negative = less viability” value is on record?
**A.** Its value is 9.44%.

**Q.** With CCc1nc2ccc(C(=O)Nc3cccc(OC)c3)cn2c1N(CCC(C)C)CCN(C)C as the compound, how does the Potency read?
**A.** The Potency was 18.4 µM (active).

**Q.** With O=C(NCc1ccc(F)cc1F)[C@@H]1CCCN1C(=O)[C@@H]1CCCN1C(=O)c1cccc(Cl)c1 as the compound, how does the “activity, negative = less viability” value read?
**A.** Its value is 10.8%.

**Q.** Which “activity, negative = less viability” value does the source give for O=C(NC1CCCCCC1)c1cccnc1Sc1ccc(Cl)cc1 here?
**A.** Its value is -21.3%.

**Q.** With CN(Cc1ccccc1)CC(O)COc1ccc(CNCc2cc3ccccc3s2)cc1 (configuration not stated) as the compound, how does the Potency read?
**A.** The Potency was 20.6 µM (active).

**Q.** For CCCNC(=O)C1(C)CCCN(C(=O)c2cccc(OC(C)=O)c2C)C1 (configuration not stated), which “activity, negative = less viability” value is on record?
**A.** Its value is 0.104%.
